Laboratory results published in PubChem BioAssay (Tox21).
Values joined by “and” are separate entries in the source; they are usually repeats but may differ in a detail not shown here. Identical values can stand only once. Records with an inconclusive call do not appear. A call without a number means that no potency is given here. The source holds several records for some structures; these can differ, active in one and inactive in another. Active and inactive are the calls of the source. Unless noted, calls follow the shape of the dose curve; as a rule, active = well fitted curve in the direction sought with a large enough effect in the repeat runs; inconclusive = weak or mixed curves; inactive = no such curve, though single readings can be large; an effect the other way counts as inactive or inconclusive.

Assays:
[1] = qHTS assay for small molecule agonists of the p53 signaling pathway (AID 651631; calls by dose curve; also: nearly all actives have a fitted effect of over 15% in size; also: potency is read from the fitted curve at half-maximal effect)
Procedure, shortened: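 HCT-116 cells carrying a beta-lactamase reporter under p53 response elements were dosed with compound for 16 h at 37 °C. LiveBLAzer B/G FRET substrate was then added for 2 h at room temperature, and fluorescence intensity was read to detect pathway agonism.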

[2] = qHTS assay for small molecules that induce genotoxicity in human embryonic kidney cells expressing luciferase-tagged ATAD5 (AID 651632); also: nearly all actives have a fitted effect of over 15% in size; also: potency is read from the fitted curve at half-maximal effect
Procedure, shortened: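 HEK293T cells carrying a luciferase reporter tagged to ATAD5 were exposed to compound or DMSO vehicle for 16 hr at 37C, 5% CO2. Amplite was added, and after 30 min at room temperature luciferase activity was read as a marker of ATAD5 induction.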

[3] = qHTS assay for small molecule agonists of the p53 signaling pathway - cell viability (AID 651633; calls by dose curve; also: nearly all actives have a fitted effect of over 30% in size; also: potency is read from the fitted curve at half-maximal effect)
Procedure, shortened: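 p53RE-bla cells, seeded at 4,000 per well and rested 5 h at 37 C/5% CO2, received compounds in DMSO for 16 h at 37 C. CellTiter-Glo was then added, and luminescence was read after 30 min at room temperature to gauge cytotoxicity.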

[4] = qHTS assay for small molecules that induce genotoxicity in human embryonic kidney cells expressing luciferase-tagged ATAD5 - cell viability (AID 651634; calls by dose curve; also: nearly all actives have a fitted effect of over 25% in size; also: potency is read from the fitted curve at half-maximal effect)
Procedure, shortened: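 HEK293T cells expressing luciferase-tagged ATAD5 were exposed to compound or DMSO for 15.5 hr at 37C, 5% CO2. Viability was then read as live-cell protease activity by CellTiter-Fluor fluorescence after 30 min at 37C.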

[5] = qHTS assay for small molecule disruptors of the mitochondrial membrane potential - cell viability (AID 720634; calls by dose curve;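 also: human HepG2 liver cancer cells; series mostly up to about 83 µM; nearly all actives have a fitted effect of over 20% in size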)
Procedure, shortened: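 HepG2 cells seeded overnight at 37 C, then exposed to compound or DMSO for 1 hr at 37 C, 5% CO2. m-MPI dye added, then CellTiter-Glo for 30 min at room temperature; viability read as ATP luminescence.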

[6] = qHTS assay for small molecule disruptors of the mitochondrial membrane potential (AID 720635); also: potency is read from the fitted curve at half-maximal effect
Procedure, shortened: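 HepG2 cells (2,000/well) attached overnight at 37C, then took compound for 1 hr at 37C, 5% CO2. Mito-MPS dye was added for 30 min; fluorescence was read at 490/535 nm (monomers) and 540/590 nm (aggregates).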

[7] = qHTS assay to test for compound auto fluorescence at 590 nm (red) in HepG2 cells (AID 720674)
Procedure, shortened: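 Intrinsic compound fluorescence in the red window (Ex/Em 540/590 nm) is measured in attached HepG2 cells exposed for 1 hr, DMSO vehicle as baseline, benchmarked to Rose Bengal sodium.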

[8] = qHTS assay to test for compound auto fluorescence at 535 nm (green) in HepG2 cells (AID 720675)
[9] = qHTS assay to test for compound auto fluorescence at 460 nm (blue) in HEK293 cells (AID 720678)
Procedure, shortened: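 Blue-channel (Ex/Em 405/460 nm) intensity measured in HEK293 cultures after overnight compound exposure at 37C; signal expressed relative to triamterene. Cells plated 2,000 per well in 10% dialyzed FBS medium and allowed 4-5 hr to attach.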

[10] = qHTS assay to test for compound auto fluorescence at 590 nm (red) in HEK293 cells (AID 720679)
Procedure, shortened: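 Red-channel autofluorescence (Ex/Em 540/590 nm; Rose Bengal sodium reference) was measured after overnight 37C, 5% CO2 exposure of attached HEK293 cells, 2,000 per well in medium with 10% dialyzed FBS.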

Compound	Potency [1]	Potency [2]	Potency [3]	Potency [4]	Potency [5]	Potency [6]	Potency [7]	Potency [8]	outcome [9]	Potency [10]
ClC/C=C/CCl	inactive	inactive	inactive	inactive	inactive	inactive	inactive	inactive	inactive	inactive
Cc1ccc(C(C)(C)C)cc1	inactive	inactive	inactive	inactive	inactive	inactive	inactive	inactive	inactive	inactive
CC(=O)Nc1ccc2c(c1)Cc1cc(NC(C)=O)ccc1-2	inactive	inactive	inactive	inactive		inactive	inactive	inactive	inactive	inactive
C/C=C/C(=O)N(CC)c1ccccc1C	inactive	inactive	inactive	inactive	inactive	inactive	inactive	inactive	inactive	inactive
CCCCCC=O	inactive	inactive	inactive	inactive	inactive		inactive	inactive	inactive	inactive
Nc1cc(Cl)c(N)c(Cl)c1	inactive	inactive	inactive	inactive	inactive		inactive	inactive	inactive	inactive
Cc1ccc([N+](=O)[O-])c(C)c1	inactive	inactive	inactive	inactive	inactive	inactive	inactive	inactive	inactive	inactive
C1CN(SSN2CCOCC2)CCO1	inactive	inactive	inactive	inactive	inactive	61.1 µM (active)	inactive	inactive	inactive	inactive
CC1(C)OC(=O)NC1=O	inactive	inactive	inactive	inactive	inactive	inactive	inactive	inactive	inactive	inactive
CC(=O)Oc1ccc(C(c2ccc(OC(C)=O)cc2)c2ccccn2)cc1	944 nM (active) and 271 nM (active)	inactive	668 nM (active) and 483 nM (active)	inactive	inactive	6.68 µM (active) and 21.6 µM (active)	inactive	inactive	inactive	inactive
c1ccc2ncccc2c1	inactive	inactive	inactive	inactive	inactive	inactive	inactive	inactive	inactive	inactive
Clc1ccc(Sc2cc(Cl)c(Cl)cc2Cl)cc1	inactive	inactive	inactive	inactive	inactive	1.68 µM (active) and 864 nM (active)	inactive	inactive	inactive	inactive
CC(C)[N+](C)(CCOC(=O)C1c2ccccc2Oc2ccccc21)C(C)C	inactive	inactive	inactive	inactive		inactive	inactive	inactive	inactive	inactive
C[C@]12C=CC(=O)C=C1CC[C@H]1[C@@H]3C[C@@H](O)[C@](O)(C(=O)CO)[C@@]3(C)C[C@H](O)[C@@]12F	inactive	inactive	inactive	inactive	inactive	inactive	inactive	inactive	inactive	inactive
C=CCOC(=O)C(=C)C	inactive	inactive	inactive	inactive		inactive	inactive	inactive	inactive	inactive
CC1=CC(C)(C)Nc2ccccc21	inactive	inactive	inactive	inactive	inactive	inactive and 59.5 µM (active)	inactive	inactive	inactive	inactive
C1COCCN1	inactive	inactive	inactive	inactive	inactive	inactive	inactive	inactive	inactive	inactive
O=C(O)c1ccc(O)cc1	inactive	inactive	inactive	inactive		inactive	inactive	inactive	inactive	inactive
c1ccc2c(c1)ccc1cc3c(ccc4ccccc43)cc12	12.1 µM (active)	853 nM (active) and 959 nM (active)	inactive	inactive		inactive	inactive	inactive	inactive	inactive
CCC(Cc1c(I)cc(I)c(N)c1I)C(=O)O (configuration not stated)	inactive	inactive	inactive	inactive		inactive	inactive	inactive	inactive	inactive
O=C(O)CCCC(=O)O	inactive	inactive	inactive	inactive	inactive	inactive	inactive	inactive	inactive	inactive
O=C(O)c1cc(=O)[nH]c(=O)[nH]1	inactive	inactive	inactive	inactive	inactive	inactive	inactive	inactive	inactive	inactive
CC(C)(Oc1ccc(Cl)cc1)C(=O)O	inactive	inactive	inactive	inactive	inactive	inactive	inactive	inactive	inactive	inactive

Compound	Potency [1]	Potency [2]	Potency [3]	Potency [4]	Potency [5]	Potency [6]	Potency [7]	Potency [8]	outcome [9]	Potency [10]
CN(C)CCCN1c2ccccc2Sc2ccc(Cl)cc21	10.9 µM (active)	inactive	inactive	inactive	inactive		inactive	inactive	inactive	inactive
Cc1ccc(C)c(O)c1	inactive	inactive	inactive	inactive	inactive	inactive	inactive	inactive	inactive	inactive
Nc1ccc2c(O)cc(S(=O)(=O)O)cc2c1	4.86 µM (active) and 2.43 µM (active)	inactive	inactive	inactive	inactive		inactive	inactive	inactive	inactive
C=CC(=O)OCCCC	inactive	inactive	inactive	inactive	inactive	inactive	inactive	inactive	inactive	inactive
CCCCCCCCCCCCO	inactive	inactive	inactive	inactive		inactive	inactive	inactive	inactive	inactive
[Na+]	inactive	inactive	inactive	inactive	inactive	inactive	inactive	inactive	inactive	inactive
COc1ccc(C(=O)c2ccccc2O)c(O)c1	inactive	inactive	inactive	inactive	inactive	8.04 µM (active) and 8.61 µM (active)	inactive	inactive	inactive	inactive
CC(=O)[C@@]1(O)CC[C@H]2[C@@H]3C[C@H](C)C4=CC(=O)C=C[C@]4(C)[C@@]3(F)[C@@H](O)C[C@@]21C	inactive	inactive	inactive	inactive	inactive		inactive	inactive	inactive	inactive
Cc1ccc(S(=O)(=O)O)cc1C	inactive	inactive	inactive	inactive	inactive	inactive	inactive	inactive	inactive	inactive
Nc1cc([N+](=O)[O-])ccc1C(=O)O	inactive	inactive	inactive	inactive		38.6 µM (active)	inactive	inactive	inactive	inactive
COC(=O)CC(=O)OC	inactive	inactive	inactive	inactive	inactive	inactive	inactive	inactive	inactive	inactive
CCO[Si](CCCNC(N)=O)(OCC)OCC	inactive	inactive	inactive	inactive	inactive	inactive	inactive	inactive	inactive	inactive
Nc1ccc(O)c(N)c1	inactive	inactive	inactive	54.1 µM (active) and 61.1 µM (active)		10.8 µM (active) and 4.86 µM (active)	inactive	inactive	inactive	inactive
O=C1CCc2ccccc2O1	inactive	inactive	inactive	inactive	inactive	inactive	inactive	inactive	inactive	inactive
COc1cc([C@H]2Oc3cc([C@H]4Oc5cc(O)cc(O)c5C(=O)[C@@H]4O)ccc3O[C@@H]2CO)ccc1O	inactive	inactive	inactive	inactive		29.8 µM (active) and 21.6 µM (active)	inactive	inactive	inactive	inactive
CNC[C@H](O)c1ccc(O)c(O)c1	inactive	inactive	inactive	inactive	inactive	inactive	inactive	inactive	inactive	inactive
CCCOCCO	inactive	inactive	inactive		inactive	inactive	inactive	inactive	inactive	inactive
CC(C)(C)c1cccc(C(C)(C)C)c1O	inactive	inactive	inactive			16.8 µM (active) and 15.4 µM (active)	inactive	inactive	inactive	inactive
C[C@]12CC[C@@H]3c4ccc(O)cc4CC[C@H]3[C@@H]1CC[C@@H]2O	13.3 µM (active) and 19.3 µM (active) and 9.69 µM (active)	inactive	inactive		inactive	26.6 µM (active) and 30.6 µM (active) and 17.2 µM (active)	inactive	inactive	inactive	inactive
Oc1c(Cl)ccc(Cl)c1Cl	inactive	inactive	inactive	inactive		4.32 µM (active) and 61.1 µM (active)	inactive	inactive	inactive	inactive
C=C[C@@]1(C)CC(=O)[C@]2(O)[C@@]3(C)[C@@H](O)CCC(C)(C)[C@@H]3[C@H](O)[C@H](OC(C)=O)[C@@]2(C)O1	inactive	266 nM (active) and 122 nM (active)	inactive			26.6 µM (active)	inactive	inactive	inactive	inactive
[O-]/[N+](=N\O)c1ccccc1	inactive	inactive	inactive		inactive	inactive	inactive	inactive	inactive	inactive
